This passage reports outcome and AC50 results from PubChem BioAssay (EPA / NIEHS).

The nature of experiment [1]: CCTE_Shafer_MEA_dev_firing_rate_mean: CCTE's Neural Network Formation Assay for Mean Firing Rate, Shafer Lab (AID 2284031).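 As to AC50: curve fitted for loss of firing so AC50 reflects decreased mean firing rate.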 The procedure, abridged:
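Extracellular spike frequency, AUC over DIV 5–12 recordings, in rat cortical neuron MEA cultures dosed from plating; loss direction vs DMSO.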

The nature of experiment [2]: CCTE_Shafer_MEA_dev_per_burst_spike_percent: CCTE's Neural Network Formation Assay for Percent of Spikes in a Burst, Shafer Lab (AID 2284032).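 As to AC50: fitted as a decrease in burst spike percentage below DMSO baseline.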 The gist of the method: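 Value is trapezoidal AUC over recordings on days 5, 7, 9 and 12 of the well-mean fraction of spikes falling in single-electrode bursts; rat cortical cultures exposed continuously from plating, treatment renewed DIV 5 and 9, fitted downward against DMSO.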

Experiment [3] is described as follows: CCTE_Shafer_MEA_dev_active_electrodes_number: CCTE's Neural Network Formation Assay for Number of Active Electrodes, Shafer Lab (AID 2284040; active = hit-call score of the fitted dose curve at least 0.9, where 1 is the maximum;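 as to AC50: potency for loss of active electrodes versus DMSO so lower counts are hits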). The procedure, abridged:
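Developing rat cortical networks on MEAs, exposed DIV 0–12. Value is the AUC of active-electrode counts (≥5 spikes/min) from days 5, 7, 9, 12, relative to DMSO.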

Experiment [4] in a line: CCTE_Shafer_MEA_dev_burst_rate: CCTE's Neural Network Formation Assay for Burst Rate, Shafer Lab (AID 2284042).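 As to AC50: potency for loss of burst rate below DMSO control.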 The gist of the method:
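Developmental network assay measuring how 12-day exposure of rat cortical neuron cultures alters bursting on extracellular MEA recordings. Values are AUC of well-mean burst rate across four recording days, relative to DMSO vehicle.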

A short description of experiment [5]: CCTE_Shafer_MEA_dev_bursting_electrodes_number: CCTE's Neural Network Formation Assay for Number of Bursting Electrodes, Shafer Lab (AID 2284043; active = hit-call score of the fitted dose curve at least 0.9, where 1 is the maximum;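 as to AC50: potency is for loss of bursting electrodes relative to DMSO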). The gist of the method:
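Number of electrodes reaching ≥1 burst every 2 min was recorded at DIV 5, 7, 9 and 12 and collapsed as trapezoidal area under the curve. Cultures were rat cortical neurons on MEA plates, dosed continuously from plating with medium and treatment refreshed on DIV 5 and 9.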

The nature of experiment [6]: CCTE_Shafer_MEA_dev_per_burst_interspike_interval: CCTE's Neural Network Formation Assay for Burst Interspike Interval, Shafer Lab (AID 2284044).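 As to AC50: potency for a decrease of within-burst interspike interval below DMSO level.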 The gist of the method:
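Neurons from rat cortex plated onto PEI-coated MEA wells with laminin […] at 1.5 x 10^5 cells/well, then treated from day 0. Media and compound fully replaced on DIV 5 and 9. Extracellular spontaneous firing recorded four times; interspike interval per burst summarised as AUC.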

Experiment [7] concerns the target Estrogen receptor (Homo sapiens) (UniProt P03372). Description: CCTE_Deisenroth_AIME_384WELL_LUC_Active: CCTE's 384-well Estrogen Receptor Transactivation Assay with AIME metabolic competence (ERTA luciferase; metabolism positive), Deisenroth Lab (AID 2284030; active = hit-call score of the fitted dose curve at least 0.9, where 1 is the maximum). The procedure, abridged: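 AIME metabolism-positive mode: chemicals 0.002 - 200 uM, 2 h with alginate-bound PB/BNF-induced rat S9 → medium to VM7Luc4E2 ERTA, 24 h → luciferase. Positive fit vs 17beta-estradiol; n=4 typical.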

Experiment [8] has the same target. Description: CCTE_Deisenroth_AIME_384WELL_LUC_Inactive: CCTE's 384-well Estrogen Receptor Transactivation Assay without AIME metabolic competence (ERTA luciferase; metabolism negative), Deisenroth Lab (AID 2284038; active = hit-call score of the fitted dose curve at least 0.9, where 1 is the maximum;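 also: VM7Luc4E2 breast cells given medium preincubated 2 h with S9-free microspheres; hits raise estrogen receptor luciferase signal so potencies reflect agonists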). The gist of the method: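 Metabolism-negative mode: AIME lids stamped in alginate-water, no hepatic S9. 2 h chemical incubation → medium onto VM7Luc4E2 ERTA, 24 h. Readout luciferase luminescence; gain-of-signal fit vs 17beta-estradiol. Conc. 0.002 - 200 uM.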

Experiment [9] in a line: CCTE_Deisenroth_AIME_384WELL_CTox_Inactive: Cytotoxicity Assessment (CTOX) in CCTE's 384-well Estrogen Receptor Transactivation Assay without AIME metabolic competence (metabolism negative), Deisenroth Lab (AID 2284039; active = hit-call score of the fitted dose curve at least 0.9, where 1 is the maximum;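 also: cell viability via live-cell protease substrate cleaved to fluorescent probe; cells exposed 24 h to medium preincubated 2 h with alginate-water beads without S9; loss of fluorescence signal means loss of viability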). The procedure, abridged:
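Fluorescence from a live-cell protease substrate, read after 24 h in VM7Luc4E2 cells, indicated viability. Test medium came from a 2 h AIME step without hepatic S9 (alginate-water microspheres); concentrations spanned 0.002 - 200 uM, single technical replicate per run.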

“And” between values parts separate entries of the source, which are not always exact repeats. Equal values may be shown once. Results filed as inconclusive are left out. Some structures have more than one record in an assay (separate samples or runs), and their calls can disagree. The source made the active and inactive calls. The calls were made as follows, unless noted: active = hit-call score of the fitted dose curve at least 0.9, where 1 is the maximum; inactive = score below 0.9.

Estrogen receptor (Homo sapiens), sequence (P03372 whole entry, looked up): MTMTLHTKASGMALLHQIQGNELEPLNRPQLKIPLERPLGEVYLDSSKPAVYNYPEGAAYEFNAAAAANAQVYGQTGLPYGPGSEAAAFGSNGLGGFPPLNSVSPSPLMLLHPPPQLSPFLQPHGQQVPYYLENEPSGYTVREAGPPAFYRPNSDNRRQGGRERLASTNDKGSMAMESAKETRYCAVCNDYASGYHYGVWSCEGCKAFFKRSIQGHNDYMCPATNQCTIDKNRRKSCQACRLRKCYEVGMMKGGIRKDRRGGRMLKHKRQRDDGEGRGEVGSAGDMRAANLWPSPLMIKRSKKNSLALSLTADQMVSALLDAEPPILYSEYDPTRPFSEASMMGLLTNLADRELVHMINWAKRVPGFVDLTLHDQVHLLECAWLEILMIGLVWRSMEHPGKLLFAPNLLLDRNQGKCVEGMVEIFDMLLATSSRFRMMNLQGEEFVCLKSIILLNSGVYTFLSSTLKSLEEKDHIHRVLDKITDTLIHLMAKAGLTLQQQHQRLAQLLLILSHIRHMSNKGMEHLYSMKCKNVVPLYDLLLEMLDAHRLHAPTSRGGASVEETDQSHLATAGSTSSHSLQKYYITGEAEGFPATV

As for `c1ccc(OP(Oc2ccccc2)Oc2ccccc2)cc1`, the call in [1], in experiment [2], in experiment [3], in [4], in experiment [5] and in [6] was inactive.

Regarding `CCCCC(CC)COP(=O)(Oc1ccccc1)Oc1ccccc1` (centres undefined), the result in experiment [1], in experiment [2], in experiment [3], in experiment [4], in experiment [5] and in experiment [6] was inactive.

With `c1cc2c3c(cccc3c1)CC2`, the call in [1], in experiment [2], in [3], in [4], in experiment [5] and in experiment [6] was inactive.

In the case of `O=C(O)C(F)(F)OC(F)(F)C(F)(F)OC(F)(F)F`, the outcome in [1], in experiment [2], in experiment [3], in [4] and in experiment [6] was inactive.

As for `C=CC(=O)OCC(F)(F)C(F)F`, the result in experiment [1] and in experiment [4] was inactive. Further, the AC50 in experiment [2] is 5.66 µM (active); in experiment [3], 4.45 µM (active); in experiment [5], 4.87 µM (active); in experiment [6] it was 2.98 µM (active).

With `COCCOCCO`, the call in experiment [7], in [8] and in experiment [9] was inactive.

As to `c1nc[nH]n1`, the result in experiment [7], in [8] and in experiment [9] was inactive.

`OCC(F)(F)OC(F)(F)C(F)(F)OC(F)(F)C(F)(F)OC(F)(F)CO`: the outcome in experiment [1], in experiment [2], in experiment [3], in [4], in experiment [5] and in experiment [6] was inactive.

Turning to `CCOP(=S)(OCC)SCSCC`, the call in [1], in experiment [2], in [4] and in experiment [6] was inactive. For the same compound, the AC50 was 74.7 µM (active) in [2]; 81.3 µM (active) and 23.2 µM (active) in experiment [3]; 76.1 µM (active) and 23.1 µM (active) in experiment [5].

Consider `O=C(O)C(F)(F)OC(F)(F)C(F)(F)OC(F)(F)C(=O)O`, for which the compound was called inactive in [1], in [2], in [3], in experiment [4], in experiment [5] and in experiment [6].

Consider `CCCCC(CC)COC(=O)c1c(Br)c(Br)c(Br)c(Br)c1C(=O)OCC(CC)CCCC` (centres undefined), for which the result in experiment [1], in [2], in experiment [3], in experiment [4], in experiment [5] and in experiment [6] was inactive.

`CC(C)(C)c1ccccc1OP(=O)(Oc1ccccc1)Oc1ccccc1`: the outcome in [1], in [2], in experiment [3], in experiment [4] and in experiment [6] was inactive. The AC50 in experiment [2] was 26.2 µM (active); in experiment [3], 24.3 µM (active); in [5], 16.4 µM (active) and 26.8 µM (active).

`O=C(O)C(F)(OC(F)(F)C(F)(F)C(F)(F)F)C(F)(F)F` (centres undefined): the compound was classed as inactive in experiment [1], in [2], in [3], in [4], in experiment [5] and in [6]. Besides, the AC50 in experiment [4] was 11.7 µM (active).

`ClC1=C(Cl)C2(Cl)C3C(Cl)C(Cl)CC3C1(Cl)C2(Cl)Cl` (centres undefined): the AC50 in [1] was 4.35 µM (active); in experiment [2] it was 6.7 µM (active); in [3] it was 5.54 µM (active); in experiment [4] it was 7.48 µM (active); in experiment [5] it was 7.54 µM (active); in [6] it was 3.93 µM (active).

`OCC(F)(F)OC(F)(F)C(F)(F)OC(F)(F)C(F)(F)OC(F)(F)F`: the compound was called inactive in experiment [1], in [2], in experiment [3], in experiment [4], in experiment [5] and in experiment [6].

In the case of `CCOS(=O)(=O)OCC`, the call in experiment [7], in experiment [8] and in [9] was inactive.

With `CCOc1ccc(C(C)(C)COCc2cccc(Oc3ccccc3)c2)cc1`, the half-maximal activity concentration (AC50) in experiment [1] is 5.99 µM (active); in [2] it was 10 µM (active); in [3] it was 10 µM (active); in experiment [5] it was 8.06 µM (active); in experiment [6], 14 µM (active). In addition, in [4], the call was inactive.

On to `CC(O)C(F)(F)C(F)(F)F` (centres undefined), for which the result in experiment [1], in [2], in experiment [3], in experiment [4], in experiment [5] and in experiment [6] was inactive.

Take `O=P(Oc1ccccc1)(Oc1ccccc1)Oc1ccccc1`: the result in [1], in [2], in [3], in experiment [4], in experiment [5] and in [6] was inactive.

As for `OCC(F)(F)OC(F)(F)C(F)(F)OC(F)(F)CO`, the result in experiment [1], in experiment [2], in [3], in [4], in experiment [5] and in experiment [6] was inactive.

As for `Cc1cccc(N)c1`, the outcome in experiment [7], in experiment [8] and in [9] was inactive.

For the compound `O=P1(N(CCCl)CCCl)NCCCO1` (centres undefined), the compound was called inactive in [1], in experiment [2], in experiment [3], in experiment [4], in experiment [5] and in experiment [6].

Turning to `O=C(O)C1C(C(=O)O)C2(Cl)C(Cl)=C(Cl)C1(Cl)C2(Cl)Cl` (centres undefined), the compound was classed as inactive in experiment [1], in [2], in experiment [4] and in experiment [6].

As to `CCC1(c2ccccc2)C(=O)N=C(O)NC1=O` (centres undefined), the compound was called inactive in experiment [1], in experiment [2], in experiment [3], in [4] and in [6].

`O=C(O)C=CC(F)(C(F)(F)F)C(F)(F)F`: the outcome in [1], in experiment [2], in experiment [4] and in experiment [6] was inactive.

In the case of `O=S(=O)(c1ccc(O)cc1)c1ccc(O)cc1`, the compound was called inactive in experiment [1], in experiment [2], in experiment [3], in experiment [4], in experiment [5] and in [6].

In the case of `O=C(O)C(F)(F)C(F)(F)C(=O)O`, the compound was classed as inactive in experiment [1], in experiment [2], in experiment [3], in experiment [4], in [5] and in experiment [6].

On to `CO/N=C(/C(=O)OC)c1ccccc1COc1ccccc1C`, for which the AC50 was 1 µM (active) in experiment [1]; 0.639 µM (active) in experiment [2]; 0.857 µM (active) in experiment [3]; 0.403 µM (active) in [4]; 0.857 µM (active) in [5]; 2.25 µM (active) in experiment [6].
